Experimental findings from PubChem BioAssay (NCI) are described below.

Holding throughout (assay): NCI-60 one-dose screen, 48 h (100 = growth as untreated, 0 = no growth, -100 = all killed)
What all share (settings): 10 µM unless noted

Test [1] deals with NCI-H23 lung.
Test [2] deals with NCI-H226 lung.
Test [3] deals with NCI-H322M lung.
The test system of test [4] is HOP-62 NSCLC.
The subject of test [5] is NCI-H460 lung.
The subject of test [6] is HOP-92 NSCLC.
Test [7] relates to NCI-H522 lung.
Test [8] concerns A549/ATCC NSCLC.
The subject of test [9] is 786-0 renal.
The subject of test [10] is COLO 205 colon.
The test system of test [11] is DU-145 prostate.
For test [12], the system named is K-562 leukemia.
For test [13], the system named is MALME-3M melanoma.
For test [14], the system named is MDA-MB-231 breast.
Test [15] concerns RXF 393 renal.
Test [16] deals with SF-268 CNS.
The subject of test [17] is SF-295 CNS.
In test [18] the test system is SF-539 CNS.
In test [19] the test system is UACC-257 melanoma.
Test [20] relates to M14 melanoma.

The structures appear in SMILES notation. The panel holds about 83,000 compounds, 20% with a hit somewhere; the sample as a whole holds those more often.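 Growth was measured after 48 h exposure to one concentration of compound in 96-well plates. Values under 10 count as active.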 A number with no mark means an inactive call. Active and inactive are the calls of the source.

Take `Brc1ccc(Nc2nc(Nc3cnc4ccccc4c3)c3[nH]cnc3n2)cc1`: the growth was 76% in [1]; 64.1% in test [2]; 105% in [3]; 64.6% in test [4]; 65% in test [5]; 26% in test [6]. Further, the growth in [7] was 54.2%; in [8], 79.6%; in test [9] it was 49.4%; in [10], 90.4%; in test [11] it was 81.3%; in test [12] it was 79.7%. Further, the growth in [13] was 105%; in test [14], 53.8%; in [15] it was 75.8%; in [16] it was 76.6%; in test [17], 84.7%; in [18], 87.4%. The growth in test [19] was 90.3%; in [20] it was 84.8%.
For the molecule `N#Cc1ccc(O)c(C2=NCC(c3ccc(-c4ccccc4)cc3)O2)c1` (stereo not given), the growth in test [1] is 27.8%; in [2] it was 29.8%; in test [3] it was 33%; in test [4], 2.79% (active); in test [5], 1.31% (active); in test [6], 35%. Moreover, the growth in test [7] was -8.42% (active); in test [8] it was 2.62% (active); in test [9], 20.1%; in [10], 1.08% (active); in [11], 30.5%; in [12], 7.82% (active). Further, the growth in test [13] was 17.4%; in test [14], 25%; in [15], 42.2%; in test [16], 19.7%; in test [17], 19.4%; in test [18], -9.06% (active). Moreover, the results for the growth in test [19] and in [20] were 13.2% and -16.6% (active), respectively.
For the molecule `CC/C(=C(\c1ccc(Cl)cc1)c1ccc(OCCN2CCCCC2)cc1)c1ccc(O)cc1`, the growth in test [1] is 47.6%; in test [2] it was 78.6%; in [3], 70.1%; in test [4], -9.16% (active); in test [5], -34.5% (active); in [6], 49.9%. Besides, the growth is 58.1% in test [7]; 32.5% in [8]; -54.9% (active) in [9]; -73.5% (active) in [10]; 39.7% in test [11]; -28.4% (active) in test [12]. Further, the growth in [13] was -38.1% (active); in test [14] it was 26.5%; in test [15], -6.93% (active); in test [16] it was 53%; in [17], 54.6%; in [18] it was 50%. Further, the growth in [19] was -22.1% (active); in test [20], -55.5% (active).
On to `Cc1cc2oc(/C=C/c3ccccc3)cc(=O)c2c(C)c1Cl`, for which the growth in test [1] is 88.8%; in test [2], 103%; in test [3] it was 110%; in test [4], 103%; in [5], 105%; in test [6] it was 97%. For the same molecule, the growth in test [7] is 93.8%; in [8] it was 91.6%; in test [9] it was 93.2%; in test [10], 104%; in test [11] it was 103%; in [12], 118%. Besides, the growth in test [13] is 94%; in test [14] it was 107%; in test [15], 98%; in [16], 102%; in [17], 96.2%; in [18] it was 98.9%. The growth was 97% in test [19] and 108% in test [20].
`Cc1ccc2c(/C=C/C(=O)c3cc(CN4CCOCC4)c(O)c4nc(C)ccc34)cc(CN3CCOCC3)c(O)c2n1`: the growth in test [1] was -2.24% (active); in test [2], -13% (active); in [3], 17%; in [4], -7.03% (active); in [5], 7.83% (active); in test [6], 30.9%. In addition, the growth in test [7] is -54.8% (active); in [8] it was 11.3%; in test [9], -31.9% (active); in test [10], -25.8% (active); in [11], -55.9% (active); in [12], 1.93% (active). The growth is 42.9% in [13]; 11.5% in test [14]; -74.5% (active) in [15]; 13.2% in test [16]; 23% in test [17]; -29.4% (active) in [18]. In addition, the growth was 7.95% (active) in test [19] and -20.1% (active) in test [20].
Turning to `C/C=C1/CN(CCCCC)CC[C@H]1C(=O)c1cc2ccccc2[nH]1`, the growth in test [1] was 85.1%; in test [2] it was 92.9%; in test [3], 86.6%; in test [4], 85.5%; in [5] it was 97.3%; in [6] it was 52.3%. In addition, the growth in test [7] was 88.1%; in test [8] it was 100%; in test [9], 99.9%; in test [10] it was 98.9%; in test [11], 99%; in test [12], 69.6%. Besides, the growth in test [13] is 91.4%; in test [14], 88.5%; in test [15], 94.1%; in test [16] it was 89.8%; in [17], 94.5%; in [18], 98.9%. Moreover, the growth in test [19] is 108%; in test [20], 90.2%.
With `CCN(CC)CCOc1ccc(C(=O)/C=C\c2ccc(Cl)cc2Cl)cc1`, the growth was 58.3% in test [1]; 53.5% in test [2]; 63.9% in test [3]; 57.2% in test [4]; 61.3% in [5]; 24.5% in [6]. The growth in test [7] is 44%; in test [8], 21.7%; in [9] it was 35.9%; in test [10], -53.5% (active); in test [11], 51.7%; in test [12], 3.71% (active). The growth in test [13] is 42.4%; in test [14], 32.6%; in test [15] it was 34%; in test [16], 55.2%; in test [17], 63.2%; in [18], 30%. The growth in test [19] is 3.72% (active); in test [20] it was -37.4% (active).
